Reference: PubChem BioAssay (Tox21)
Inconclusive results are not listed. The source made the active and inactive calls. Calls come from the whole dose curve; as a rule, active = well fitted inhibition curve with a large enough effect in the repeat runs; inconclusive = weak or mixed curves; inactive = no such curve, though single readings can be large or run the other way.
% is set by controls: 0 for no effect and ±100 for the full control effect.

Each compound was assayed against Estrogen receptor (Homo sapiens) (UniProt P03372) (assay: qHTS assay to identify small molecule antagonists of the estrogen receptor alpha (ER-alpha) signaling pathway using the BG1 cell line in the presence of 0.1 nM 17-beta-estradiol (AID 1259244; note: nearly all actives have a fitted effect of over 50% in size)). Settings: VM7Luc4E2 (BG1) ERE-luciferase, antagonist mode, 0.1 nM E2, 22 h; series mostly up to 92.4 µM; activity change, negative = inhibition: at the top concentration.
Estrogen receptor (Homo sapiens), sequence (P03372 whole entry, looked up): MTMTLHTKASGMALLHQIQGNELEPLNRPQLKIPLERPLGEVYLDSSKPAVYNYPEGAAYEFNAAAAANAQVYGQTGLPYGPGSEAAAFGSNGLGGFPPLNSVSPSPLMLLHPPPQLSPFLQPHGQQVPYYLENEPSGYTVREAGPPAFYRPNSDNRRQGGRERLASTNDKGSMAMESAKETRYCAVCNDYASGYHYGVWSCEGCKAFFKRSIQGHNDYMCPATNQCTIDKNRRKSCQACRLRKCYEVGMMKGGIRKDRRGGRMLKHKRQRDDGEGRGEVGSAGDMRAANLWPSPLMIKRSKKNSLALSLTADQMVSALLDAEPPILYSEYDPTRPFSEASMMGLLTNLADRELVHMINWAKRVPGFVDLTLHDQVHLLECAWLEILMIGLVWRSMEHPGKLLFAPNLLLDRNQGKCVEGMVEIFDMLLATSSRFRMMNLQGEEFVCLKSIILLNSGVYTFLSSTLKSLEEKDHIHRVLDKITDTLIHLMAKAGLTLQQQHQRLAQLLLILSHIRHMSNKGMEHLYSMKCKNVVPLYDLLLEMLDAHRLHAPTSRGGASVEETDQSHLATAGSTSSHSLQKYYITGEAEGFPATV
From the text: National Center for Advancing Translational Sciences [NCATS]
NIH Chemical Genomics Center [NCGC]
U.S. Environmental Protection Agency [EPA]
National Institutes of Environmental Health Sciences [NIEHS]
National Toxicology Program [NTP]
U.S. Food and Drug Administration [FDA]
Estrogen receptor (ER), a member of the nuclear hormone receptor plays an important role in development, metabolic homeostasis and reproduction. Two subtypes of ER, ER-alpha and ER-beta, have similar expression patterns with some uniqueness in both types. Endocrine disrupting chemicals (EDCs) and their interactions with steroid hormone receptors like ER causes disruption of normal endocrine function. Therefore, it is important to understand the effect of environmental chemicals in ER signaling pathway. For identifying ER antagonists, VM7Luc4E2 cell line was used to screen against Tox21 compound libraries.
VM7Luc4E2 cell line (provided by Denison MS, University of California) endogenously express full-length ER-alpha and is stably transfected with a plasmid containing four estrogen responsive elements (ERE) upstream of a luciferase reporter gene. The current screening for identification of ER-alpha inhibitors against Tox21 compound libraries used lower concentration (0.1 nM) of 17beta-Estradiol as a stimulator.
Tox21 Assay Protocol Summary:
VM7Luc4E2 cells were cultured in phenol red free assay medium containing 10% charcoal stripped FBS for 5 days prior to the assay. The cells were dispensed at 4,000 cells/well in 4 uL of assay medium into white wall/solid-bottom 1536-well plates (Corning Life Sciences, Corning, NY) using a Multidrop Combi (ThermoFisher Scientific, Waltham, MA) dispenser. After the assay plates were incubated at 37C and 5% CO2 for 24 hr, 23 nL of compounds dissolved in DMSO, positive controls or DMSO only was transferred to the assay plates by a Pintool station (Kalypsys, San Diego, CA). The transfer of compounds was followed by the addition of 1 uL of 0.1 nM (final concentration) agonist (17beta-Estradiol)/assay medium using a Flying Reagent Dispenser (FRD, Aurora Discovery, San Diego, CA). The plates were incubated at 37C and 5% CO2 for 22 hr. For luciferase reporter gene assay, 4 uL of ONE-Glo reagent (Promega Corporation, Madison, WI) was added to each well using the FRD and after 30 min incubation at room temperature luminescence intensity was measured using ViewLux plate reader (PerkinElmer, Shelton, CT).
In the case of CCOC(=O)c1ccc(OC(=O)CCCCCN=C(N)N)cc1, the “activity change, negative = inhibition” value is reported as 59.5% [at 42.5 µM] (inactive).
O=C(O)c1cc(Cl)cc([N+](=O)[O-])c1Cl was tested, and the “activity change, negative = inhibition” value was -6.04% (inactive).
CN(C)CCOCCO was tested, and the “activity change, negative = inhibition” value was 2.03% (inactive).
CC(C)N(c1ccccc1)C(C)C was tested, and the “activity change, negative = inhibition” value was 2.8% (inactive).
In the case of OCCC(F)(F)C(F)(F)C(F)(F)C(F)(F)C(F)(F)C(F)(F)C(F)(F)C(F)(F)F, the “activity change, negative = inhibition” value is reported as -0.297% (inactive).
Cc1ccc(C=O)cc1C was tested, and the “activity change, negative = inhibition” value was -8.46% (inactive).
In the case of COc1ccc2nc(SCc3ncc(C)c(OC)c3C)[nH]c2c1, the “activity change, negative = inhibition” value is reported as 6.27% [at 42.5 µM] (inactive).
With CCCCN the “activity change, negative = inhibition” value was 7.74% [at 42.5 µM] (inactive).
In the case of CCCCCCCCC1CCC(=O)O1 (stereo not given), the “activity change, negative = inhibition” value is reported as 42.1% (inactive).
CC(=O)OC(C)OC(=O)C(C)c1ccc(-c2ccccc2)c(F)c1 (stereo not given) was tested, and the “activity change, negative = inhibition” value was -0.573% [at 42.5 µM] (inactive).
Cc1cccc2nccnc12 was tested, and the “activity change, negative = inhibition” value was 3% (inactive).
With CC(C)CC(=O)O the “activity change, negative = inhibition” value was -24.4% (inactive).
For CN(CCOc1ccc(NS(C)(=O)=O)cc1)CCc1ccc(NS(C)(=O)=O)cc1, the “activity change, negative = inhibition” value was 2.6% [at 42.5 µM] (inactive).
CCOC(=O)c1ncn2c1CN(C)C(=O)c1cc(F)ccc1-2 was tested, and the “activity change, negative = inhibition” value was 6.08% [at 42.5 µM] (inactive).
In the case of Cc1ccc2ccc(Cl)cc2n1, the “activity change, negative = inhibition” value is reported as -5.1% [at 42.5 µM] (inactive).
N[C@@H](CCC(=O)Nc1ccc([N+](=O)[O-])cc1)C(=O)O was tested, and the “activity change, negative = inhibition” value was 9.72% (inactive).
With NS(=O)(=O)c1ccc(NC(=O)CCC(=O)O)cc1 the “activity change, negative = inhibition” value was 3.54% [at 42.5 µM] (inactive).
In the case of COCCOC(=O)C1=C(C)NC(C)=C(C(=O)OC(C)C)C1c1cccc([N+](=O)[O-])c1 (stereo not given), the “activity change, negative = inhibition” value is reported as -15.4% [at 42.5 µM] (inactive).
In the case of CC(CC=O)CCCC(C)(C)O (stereo not given), the “activity change, negative = inhibition” value is reported as 14.6% (inactive).
For COC(=O)CCCCCCCC(=O)OC, the “activity change, negative = inhibition” value was 3.06% (inactive).
With COc1cc2c(cc1OC)[C@@H]1CC(=O)[C@@H](CC(C)C)CN1CC2 the “activity change, negative = inhibition” value was -9.58% [at 42.5 µM] (inactive).
In the case of O=C1CCCC(=O)O1, the “activity change, negative = inhibition” value is reported as 4.34% (inactive).
With CCCOC(=O)C(C)O (stereo not given) the “activity change, negative = inhibition” value was -2.44% (inactive).
With Cc1c(I)c(=O)n(-c2ccccc2)n1C the “activity change, negative = inhibition” value was -0.573% [at 42.5 µM] (inactive).
For Nc1ncnc(Nc2ccccc2)n1, the “activity change, negative = inhibition” value was 44% [at 42.5 µM] (inactive).
For CC(=O)NCc1c(I)c(NC(C)=O)c(I)c(C(=O)O)c1I, the “activity change, negative = inhibition” value was 2.45% [at 42.5 µM] (inactive).
Nc1cccc(O)c1 was tested, and the “activity change, negative = inhibition” value was 9.93% (inactive).
With O=C(O)c1ccc(Cl)cc1Cl the “activity change, negative = inhibition” value was 19.9% (inactive).
For COc1ccc(S(=O)(=O)N2c3ccc(Cl)cc3[C@@](O)(c3ccccc3Cl)[C@H]2C(=O)N2CCC[C@@H]2C(N)=O)cc1OC, the “activity change, negative = inhibition” value was -3.25% [at 42.5 µM] (inactive).
In the case of c1ccc2nccnc2c1, the “activity change, negative = inhibition” value is reported as 32.4% (inactive).
For CCOC(=O)/C=C/c1ccccc1, the “activity change, negative = inhibition” value was 13.7% (inactive).
Oc1cn2c(n1)Nc1ccc(Cl)c(Cl)c1C2 was tested, and the activity change, negative = inhibition was -26.8% [at 19 µM] (inactive).
With COc1ccc(-c2cc(=O)c3c(O)cc(O[C@@H]4O[C@H](CO[C@@H]5O[C@@H](C)[C@H](O)[C@@H](O)[C@H]5O)[C@@H](O)[C@H](O)[C@H]4O)cc3o2)cc1O the “activity change, negative = inhibition” value was 4.7% [at 42.5 µM] (inactive).
For O=C(CS(=O)Cc1ccco1)NC/C=C\COc1cc(CN2CCCCC2)ccn1 (stereo not given), the “activity change, negative = inhibition” value was 1.59% [at 42.5 µM] (inactive).
In the case of CNS(=O)(=O)CCc1ccc2[nH]cc(C3CCN(C)CC3)c2c1, the “activity change, negative = inhibition” value is reported as -0.429% [at 42.5 µM] (inactive).
For CC(CO)c1ccccc1 (stereo not given), the “activity change, negative = inhibition” value was -1.26% (inactive).
CN(C)C(=O)CNC(=O)Cc1ccccc1 was tested, and the “activity change, negative = inhibition” value was 1.24% [at 42.5 µM] (inactive).
In the case of CC(C)C(=O)OCCc1ccccc1, the “activity change, negative = inhibition” value is reported as 0.994% (inactive).
CCCCCCCCSCC was tested, and the “activity change, negative = inhibition” value was 0.463% (inactive).
For C[C@H](CCC(=O)O)[C@H]1CC[C@H]2[C@@H]3C(=O)C[C@@H]4CC(=O)CC[C@]4(C)[C@H]3CC(=O)[C@]12C, the “activity change, negative = inhibition” value was 1.57% [at 42.5 µM] (inactive).
